From PMC7862700, “An all-to-all approach to the identification of sequence-specific readers for epigenetic DNA modifications on cytosine”

What was measured:
Assay in all cases: DAPPL (digital affinity profiling via proximity ligation, sequencing); 10 mM Tris-HCl pH 7.5, 50 mM NaCl, 1 mM DTT, 4% glycerol, room temperature, 30 min; GST-TFs on glutathione beads, 16-mer random dsDNA library, 0.1% formaldehyde crosslink after washing; high values mean tight binding
FLI1 = target: T1, FLI1 (Homo sapiens, UniProt Q01543 1-452); details: protein: recombinant; tags: N-terminal GST; dsDNA, one strand shown
T1 sequence: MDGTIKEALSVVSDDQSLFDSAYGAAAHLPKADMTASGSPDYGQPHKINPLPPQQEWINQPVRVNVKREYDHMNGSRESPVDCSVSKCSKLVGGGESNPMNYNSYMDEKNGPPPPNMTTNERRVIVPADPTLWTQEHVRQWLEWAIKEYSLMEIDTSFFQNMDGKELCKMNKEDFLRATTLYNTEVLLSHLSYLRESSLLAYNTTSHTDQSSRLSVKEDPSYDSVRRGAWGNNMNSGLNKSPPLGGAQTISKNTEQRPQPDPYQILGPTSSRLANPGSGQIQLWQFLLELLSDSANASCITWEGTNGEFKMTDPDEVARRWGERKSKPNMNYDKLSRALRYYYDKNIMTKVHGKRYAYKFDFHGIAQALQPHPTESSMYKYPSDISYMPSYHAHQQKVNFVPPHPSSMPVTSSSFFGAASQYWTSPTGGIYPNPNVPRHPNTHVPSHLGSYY
Summary of the method: (§1)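 Pools of DNA-barcoded human transcription factors, expressed in yeast as GST fusions on glutathione beads and combined with a tag-only sample, were incubated with 200 nmole of a 16-mer random double-stranded DNA library. Incubation took 30 min at room temperature in Tris/NaCl/DTT/glycerol buffer and was followed by washing, 0.1% formaldehyde crosslinking, proximity ligation (BsaI/T4 ligase, 1 h, 37 °C), PCR amplification and sequencing on an Illumina NextSeq500. Binding signal is the ratio of a hexamer's read frequency for a factor to its frequency for the tag-only sample.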

ELK1 = target: T2, ELK1 (Homo sapiens, UniProt P19419 1-428); details: protein: recombinant; tags: N-terminal GST; dsDNA, one strand shown
T2 sequence: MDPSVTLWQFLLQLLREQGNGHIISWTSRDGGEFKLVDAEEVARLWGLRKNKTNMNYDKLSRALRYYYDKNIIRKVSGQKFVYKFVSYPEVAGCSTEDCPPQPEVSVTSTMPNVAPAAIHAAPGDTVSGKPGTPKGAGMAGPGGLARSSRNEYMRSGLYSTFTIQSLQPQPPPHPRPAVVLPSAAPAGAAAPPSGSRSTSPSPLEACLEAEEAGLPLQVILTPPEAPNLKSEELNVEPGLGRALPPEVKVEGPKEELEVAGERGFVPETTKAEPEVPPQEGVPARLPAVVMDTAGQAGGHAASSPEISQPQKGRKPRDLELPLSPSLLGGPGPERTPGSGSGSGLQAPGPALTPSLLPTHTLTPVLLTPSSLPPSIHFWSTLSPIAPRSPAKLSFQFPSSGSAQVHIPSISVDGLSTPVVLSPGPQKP
Summary of the method: as §1

GABPA = target: T3, GABPA (Homo sapiens, UniProt Q06546 1-454); details: protein: recombinant; tags: N-terminal GST; dsDNA, one strand shown
T3 sequence: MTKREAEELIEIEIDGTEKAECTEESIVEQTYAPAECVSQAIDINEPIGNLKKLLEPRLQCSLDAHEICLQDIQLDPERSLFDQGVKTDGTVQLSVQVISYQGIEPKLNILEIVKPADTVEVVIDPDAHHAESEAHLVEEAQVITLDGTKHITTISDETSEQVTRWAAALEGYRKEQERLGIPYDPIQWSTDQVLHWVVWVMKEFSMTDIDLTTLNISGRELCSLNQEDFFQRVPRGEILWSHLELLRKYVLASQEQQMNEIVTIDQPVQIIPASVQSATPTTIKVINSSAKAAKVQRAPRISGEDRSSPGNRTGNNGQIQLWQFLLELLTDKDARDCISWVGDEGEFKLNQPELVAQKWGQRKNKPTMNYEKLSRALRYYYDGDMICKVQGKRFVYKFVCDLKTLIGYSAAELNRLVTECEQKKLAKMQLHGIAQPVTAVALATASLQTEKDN
Summary of the method: as §1

ERG = target: T4, ERG (Homo sapiens, UniProt P11308 1-479); details: protein: recombinant; tags: N-terminal GST; dsDNA, one strand shown
T4 sequence: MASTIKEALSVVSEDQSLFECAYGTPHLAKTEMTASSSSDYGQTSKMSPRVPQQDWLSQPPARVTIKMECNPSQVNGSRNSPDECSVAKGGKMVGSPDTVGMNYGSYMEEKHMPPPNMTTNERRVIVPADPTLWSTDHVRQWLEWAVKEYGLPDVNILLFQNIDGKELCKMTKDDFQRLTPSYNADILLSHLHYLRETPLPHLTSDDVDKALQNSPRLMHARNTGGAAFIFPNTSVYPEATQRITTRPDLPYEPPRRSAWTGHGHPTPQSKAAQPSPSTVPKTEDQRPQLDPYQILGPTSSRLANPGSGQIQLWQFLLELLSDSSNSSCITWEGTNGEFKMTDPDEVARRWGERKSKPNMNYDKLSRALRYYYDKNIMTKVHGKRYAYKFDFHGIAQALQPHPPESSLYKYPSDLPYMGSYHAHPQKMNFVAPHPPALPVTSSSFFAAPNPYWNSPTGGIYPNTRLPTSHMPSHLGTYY
Summary of the method: as §1

ELF1 = ELF1 (Homo sapiens, UniProt P32519 1-619); details: protein: recombinant; tags: N-terminal GST; dsDNA, one strand shown
Summary of the method: as §1

EHF = target: T5, EHF (Homo sapiens, UniProt Q9NZC4 1-300); details: protein: recombinant; tags: N-terminal GST; dsDNA, one strand shown
T5 sequence: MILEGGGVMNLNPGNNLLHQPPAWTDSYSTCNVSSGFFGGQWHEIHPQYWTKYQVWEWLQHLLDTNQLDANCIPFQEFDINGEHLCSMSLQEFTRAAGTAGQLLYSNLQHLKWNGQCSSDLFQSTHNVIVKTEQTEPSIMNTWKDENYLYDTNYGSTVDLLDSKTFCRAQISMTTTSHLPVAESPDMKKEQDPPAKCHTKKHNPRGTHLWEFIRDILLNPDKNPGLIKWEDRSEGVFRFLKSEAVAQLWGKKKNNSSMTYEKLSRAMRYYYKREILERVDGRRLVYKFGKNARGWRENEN
Summary of the method: as §1

SPI1 = SPI1 (Homo sapiens, UniProt P17947 1-270); details: protein: recombinant; tags: N-terminal GST; dsDNA, one strand shown
Summary of the method: as §1

SPIB = SPIB (Homo sapiens, UniProt Q01892 1-262); details: protein: recombinant; tags: N-terminal GST; dsDNA, one strand shown
Summary of the method: as §1

ELK3 = target: T6, ELK3 (Homo sapiens, UniProt P41970 1-407); details: protein: recombinant; tags: N-terminal GST; dsDNA, one strand shown
T6 sequence: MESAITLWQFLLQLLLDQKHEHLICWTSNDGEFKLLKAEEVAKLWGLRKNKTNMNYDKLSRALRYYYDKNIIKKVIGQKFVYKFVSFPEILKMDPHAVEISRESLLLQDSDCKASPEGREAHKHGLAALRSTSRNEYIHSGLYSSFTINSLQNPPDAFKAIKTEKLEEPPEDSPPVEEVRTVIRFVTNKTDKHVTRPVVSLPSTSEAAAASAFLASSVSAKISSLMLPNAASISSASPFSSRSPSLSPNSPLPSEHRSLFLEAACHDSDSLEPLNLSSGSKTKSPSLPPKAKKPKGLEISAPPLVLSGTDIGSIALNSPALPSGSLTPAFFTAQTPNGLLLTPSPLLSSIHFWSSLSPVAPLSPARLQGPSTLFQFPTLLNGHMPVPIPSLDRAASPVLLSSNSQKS
Summary of the method: as §1

FEV = target: T7, FEV (Homo sapiens, UniProt Q99581 1-238); details: protein: recombinant; tags: N-terminal GST; dsDNA, one strand shown
T7 sequence: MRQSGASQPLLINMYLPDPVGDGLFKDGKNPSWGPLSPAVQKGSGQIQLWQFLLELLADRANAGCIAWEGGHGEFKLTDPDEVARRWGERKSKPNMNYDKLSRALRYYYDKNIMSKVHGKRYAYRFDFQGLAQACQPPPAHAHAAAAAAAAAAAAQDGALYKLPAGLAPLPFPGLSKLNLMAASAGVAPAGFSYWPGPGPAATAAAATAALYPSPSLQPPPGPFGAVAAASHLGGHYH
Summary of the method: as §1

ETV5 = ETV5 (Homo sapiens, UniProt P41161 1-510); details: protein: recombinant; tags: N-terminal GST; dsDNA, one strand shown
Summary of the method: as §1

HSF1 = HSF1 (Homo sapiens, UniProt Q00613 1-529); details: protein: recombinant; tags: N-terminal GST; chain copies: 3; dsDNA, one strand shown
Summary of the method: as §1

SPIC = target: T8, SPIC (Homo sapiens, UniProt Q8N5J4 1-248); details: protein: recombinant; tags: N-terminal GST; dsDNA, one strand shown
T8 sequence: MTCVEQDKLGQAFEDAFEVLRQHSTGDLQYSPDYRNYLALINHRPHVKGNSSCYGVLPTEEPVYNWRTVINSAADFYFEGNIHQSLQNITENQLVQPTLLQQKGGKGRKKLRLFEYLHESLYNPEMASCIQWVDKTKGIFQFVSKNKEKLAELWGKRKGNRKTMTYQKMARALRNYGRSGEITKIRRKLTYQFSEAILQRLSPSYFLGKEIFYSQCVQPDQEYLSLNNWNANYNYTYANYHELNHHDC
Summary of the method: as §1

ELF4 = ELF4 (Homo sapiens, UniProt Q99607 1-663); details: protein: recombinant; tags: N-terminal GST; dsDNA, one strand shown
Summary of the method: as §1

ELK4 = target: T9, ELK4 (Homo sapiens, UniProt P28324-2 1-405); details: protein: recombinant; tags: N-terminal GST; dsDNA, one strand shown
T9 sequence: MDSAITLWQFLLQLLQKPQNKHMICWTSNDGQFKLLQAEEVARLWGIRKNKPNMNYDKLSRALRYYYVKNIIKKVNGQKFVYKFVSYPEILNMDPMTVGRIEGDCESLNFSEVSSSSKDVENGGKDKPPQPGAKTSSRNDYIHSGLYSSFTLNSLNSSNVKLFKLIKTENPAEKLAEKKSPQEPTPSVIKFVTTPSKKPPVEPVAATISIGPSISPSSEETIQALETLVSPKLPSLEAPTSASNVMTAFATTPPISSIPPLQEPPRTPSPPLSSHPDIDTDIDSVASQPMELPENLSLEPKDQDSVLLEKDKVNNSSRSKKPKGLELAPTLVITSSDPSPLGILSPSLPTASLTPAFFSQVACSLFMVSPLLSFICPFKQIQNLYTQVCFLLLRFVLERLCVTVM
Summary of the method: as §1

ETV2 = target: T10, ETV2 (Homo sapiens, UniProt O00321 1-342); details: protein: recombinant; tags: N-terminal GST; dsDNA, one strand shown
T10 sequence: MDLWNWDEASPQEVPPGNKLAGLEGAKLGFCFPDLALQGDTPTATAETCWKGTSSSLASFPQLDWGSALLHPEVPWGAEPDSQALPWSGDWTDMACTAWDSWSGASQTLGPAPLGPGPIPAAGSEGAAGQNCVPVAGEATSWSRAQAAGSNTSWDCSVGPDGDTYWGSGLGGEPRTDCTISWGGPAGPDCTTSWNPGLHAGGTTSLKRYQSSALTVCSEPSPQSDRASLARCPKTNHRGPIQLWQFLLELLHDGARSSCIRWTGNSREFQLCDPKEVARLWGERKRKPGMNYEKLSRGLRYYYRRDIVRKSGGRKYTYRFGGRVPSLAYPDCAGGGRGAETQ
Summary of the method: as §1

ELF3 = target: T11, ELF3 (Homo sapiens, UniProt P78545 1-371); details: protein: recombinant; tags: N-terminal GST; dsDNA, one strand shown
T11 sequence: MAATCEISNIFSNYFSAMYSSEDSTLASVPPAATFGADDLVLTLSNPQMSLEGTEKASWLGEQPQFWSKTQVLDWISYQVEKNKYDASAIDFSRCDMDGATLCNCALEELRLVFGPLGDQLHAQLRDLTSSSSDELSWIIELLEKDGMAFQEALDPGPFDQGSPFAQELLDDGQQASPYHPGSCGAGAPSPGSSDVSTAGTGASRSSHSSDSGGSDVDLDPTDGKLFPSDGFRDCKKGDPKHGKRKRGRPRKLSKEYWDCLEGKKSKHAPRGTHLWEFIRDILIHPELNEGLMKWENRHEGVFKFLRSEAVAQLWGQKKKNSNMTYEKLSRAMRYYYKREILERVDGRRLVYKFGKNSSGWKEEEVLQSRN
Summary of the method: as §1

CRX = CRX (Homo sapiens, UniProt O43186 1-299); details: protein: recombinant; tags: N-terminal GST; dsDNA, one strand shown
Summary of the method: as §1

ETV1 = ETV1 (Homo sapiens, UniProt P50549 1-477); details: protein: recombinant; tags: N-terminal GST; dsDNA, one strand shown
Summary of the method: as §1

ETV1, sequence (P50549 whole entry): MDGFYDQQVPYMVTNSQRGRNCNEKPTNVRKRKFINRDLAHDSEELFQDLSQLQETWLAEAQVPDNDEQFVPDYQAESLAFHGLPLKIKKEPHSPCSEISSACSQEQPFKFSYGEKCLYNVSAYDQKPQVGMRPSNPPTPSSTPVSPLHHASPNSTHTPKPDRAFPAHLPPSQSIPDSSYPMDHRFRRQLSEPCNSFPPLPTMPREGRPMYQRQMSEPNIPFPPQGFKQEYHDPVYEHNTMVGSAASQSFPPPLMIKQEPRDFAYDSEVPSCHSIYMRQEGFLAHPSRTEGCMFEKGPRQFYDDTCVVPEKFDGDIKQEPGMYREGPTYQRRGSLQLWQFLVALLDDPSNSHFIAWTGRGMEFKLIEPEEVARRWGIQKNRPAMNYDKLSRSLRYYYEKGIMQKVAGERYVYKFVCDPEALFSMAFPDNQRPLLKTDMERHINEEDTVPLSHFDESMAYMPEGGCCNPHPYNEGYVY
ELF4, sequence (Q99607 whole entry): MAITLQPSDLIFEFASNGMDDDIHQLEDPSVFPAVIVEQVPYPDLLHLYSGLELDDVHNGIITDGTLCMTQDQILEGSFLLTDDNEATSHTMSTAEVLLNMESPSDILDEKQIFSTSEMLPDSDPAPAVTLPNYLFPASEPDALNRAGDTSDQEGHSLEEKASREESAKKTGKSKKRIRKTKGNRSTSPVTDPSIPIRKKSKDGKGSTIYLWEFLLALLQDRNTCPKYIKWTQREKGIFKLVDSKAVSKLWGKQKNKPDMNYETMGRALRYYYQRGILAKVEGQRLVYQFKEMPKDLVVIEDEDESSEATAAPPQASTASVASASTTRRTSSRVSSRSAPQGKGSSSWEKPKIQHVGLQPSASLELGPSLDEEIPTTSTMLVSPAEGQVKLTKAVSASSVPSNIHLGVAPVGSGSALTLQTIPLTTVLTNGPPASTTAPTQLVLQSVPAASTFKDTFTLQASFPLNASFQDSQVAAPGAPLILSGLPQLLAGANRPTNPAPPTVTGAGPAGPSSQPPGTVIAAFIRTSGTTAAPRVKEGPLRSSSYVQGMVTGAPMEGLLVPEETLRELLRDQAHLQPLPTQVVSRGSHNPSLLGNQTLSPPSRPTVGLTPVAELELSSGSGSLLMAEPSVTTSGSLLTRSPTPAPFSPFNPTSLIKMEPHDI
SPIB, sequence (Q01892 whole entry): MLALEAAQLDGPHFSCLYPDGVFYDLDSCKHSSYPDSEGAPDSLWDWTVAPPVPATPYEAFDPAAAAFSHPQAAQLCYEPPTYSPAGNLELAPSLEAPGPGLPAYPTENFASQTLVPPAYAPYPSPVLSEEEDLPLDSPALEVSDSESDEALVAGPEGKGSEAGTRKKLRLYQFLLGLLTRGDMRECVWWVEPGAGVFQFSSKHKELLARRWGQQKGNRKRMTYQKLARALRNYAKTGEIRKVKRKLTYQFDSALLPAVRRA
ELF1, sequence (P32519 whole entry): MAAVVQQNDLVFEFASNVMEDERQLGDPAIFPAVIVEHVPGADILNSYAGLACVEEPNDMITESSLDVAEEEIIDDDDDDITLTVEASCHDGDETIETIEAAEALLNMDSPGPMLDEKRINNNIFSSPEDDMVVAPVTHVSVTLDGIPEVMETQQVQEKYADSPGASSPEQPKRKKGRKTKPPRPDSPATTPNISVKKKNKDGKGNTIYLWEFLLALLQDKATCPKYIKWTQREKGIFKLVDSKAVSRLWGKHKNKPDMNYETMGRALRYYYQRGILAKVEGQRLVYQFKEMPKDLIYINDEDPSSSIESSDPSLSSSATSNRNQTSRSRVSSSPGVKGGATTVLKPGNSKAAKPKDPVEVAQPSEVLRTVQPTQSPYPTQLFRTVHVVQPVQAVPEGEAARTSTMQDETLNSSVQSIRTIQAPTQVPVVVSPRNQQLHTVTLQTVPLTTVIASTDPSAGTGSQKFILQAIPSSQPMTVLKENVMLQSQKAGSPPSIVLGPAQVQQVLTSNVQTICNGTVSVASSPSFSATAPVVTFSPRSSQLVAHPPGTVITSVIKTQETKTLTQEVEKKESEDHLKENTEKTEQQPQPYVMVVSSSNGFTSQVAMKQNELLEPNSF
ETV5, sequence (P41161 whole entry): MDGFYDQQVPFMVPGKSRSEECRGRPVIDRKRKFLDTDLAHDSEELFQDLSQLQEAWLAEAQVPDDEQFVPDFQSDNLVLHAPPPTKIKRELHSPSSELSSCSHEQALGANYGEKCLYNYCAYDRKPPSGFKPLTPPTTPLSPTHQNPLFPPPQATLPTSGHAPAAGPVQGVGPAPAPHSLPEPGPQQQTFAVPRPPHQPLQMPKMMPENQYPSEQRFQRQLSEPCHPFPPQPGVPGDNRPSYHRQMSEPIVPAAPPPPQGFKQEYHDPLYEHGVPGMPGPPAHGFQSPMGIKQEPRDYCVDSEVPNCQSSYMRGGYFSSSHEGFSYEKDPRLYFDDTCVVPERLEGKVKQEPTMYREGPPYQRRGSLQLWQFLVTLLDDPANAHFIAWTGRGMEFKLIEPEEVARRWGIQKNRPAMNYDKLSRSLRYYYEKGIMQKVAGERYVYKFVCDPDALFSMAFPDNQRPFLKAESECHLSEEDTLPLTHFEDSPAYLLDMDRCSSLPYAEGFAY
CRX, sequence (O43186 whole entry): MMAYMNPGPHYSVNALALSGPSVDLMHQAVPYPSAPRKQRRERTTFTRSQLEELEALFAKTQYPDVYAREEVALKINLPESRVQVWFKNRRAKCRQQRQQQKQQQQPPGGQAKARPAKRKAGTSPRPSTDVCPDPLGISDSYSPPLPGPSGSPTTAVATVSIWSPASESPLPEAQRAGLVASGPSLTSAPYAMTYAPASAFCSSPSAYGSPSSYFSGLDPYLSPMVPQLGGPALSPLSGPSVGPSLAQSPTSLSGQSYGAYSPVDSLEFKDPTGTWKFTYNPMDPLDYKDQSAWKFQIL
HSF1, sequence (Q00613 whole entry): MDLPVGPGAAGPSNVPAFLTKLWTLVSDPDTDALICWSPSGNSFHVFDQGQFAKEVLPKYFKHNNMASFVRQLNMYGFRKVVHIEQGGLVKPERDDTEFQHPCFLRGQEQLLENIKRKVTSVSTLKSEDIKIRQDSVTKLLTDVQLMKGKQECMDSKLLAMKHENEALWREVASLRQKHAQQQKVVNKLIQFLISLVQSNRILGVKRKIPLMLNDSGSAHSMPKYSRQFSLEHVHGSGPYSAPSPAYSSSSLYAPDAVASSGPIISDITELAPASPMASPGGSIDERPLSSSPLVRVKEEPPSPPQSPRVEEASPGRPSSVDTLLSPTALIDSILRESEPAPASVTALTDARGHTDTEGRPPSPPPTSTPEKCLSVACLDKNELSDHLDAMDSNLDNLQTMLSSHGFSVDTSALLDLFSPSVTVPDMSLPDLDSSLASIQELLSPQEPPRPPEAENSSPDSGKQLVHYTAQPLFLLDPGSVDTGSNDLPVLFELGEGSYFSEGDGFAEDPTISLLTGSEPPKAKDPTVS

With CCAATC the binding signal (FLI1) was 1.21 fold enrichment (6-mer frequency, TF over GST control), the binding signal (ELK1) was 1.14 fold enrichment (6-mer frequency, TF over GST control) and the binding signal (GABPA) was 1.2 fold enrichment (6-mer frequency, TF over GST control). For the same sequence, the binding signal (ERG) was 1.12 fold enrichment (6-mer frequency, TF over GST control), the binding signal (ELF1) was 1.23 fold enrichment (6-mer frequency, TF over GST control) and the binding signal (EHF) was 1 fold enrichment (6-mer frequency, TF over GST control). The binding signal (SPI1) was 1.14 fold enrichment (6-mer frequency, TF over GST control), the binding signal (SPIB) was 1.1 fold enrichment (6-mer frequency, TF over GST control) and the binding signal (ELK3) was 1.22 fold enrichment (6-mer frequency, TF over GST control). The binding signal (FEV) was 1.11 fold enrichment (6-mer frequency, TF over GST control), the binding signal (ETV5) was 1.16 fold enrichment (6-mer frequency, TF over GST control) and the binding signal (HSF1) was 1.13 fold enrichment (6-mer frequency, TF over GST control). For the same sequence, the binding signal (SPIC) was 1.24 fold enrichment (6-mer frequency, TF over GST control), the binding signal (ELF4) was 1.19 fold enrichment (6-mer frequency, TF over GST control) and the binding signal (ELK4) was 1.18 fold enrichment (6-mer frequency, TF over GST control). For the same sequence, the binding signal (ETV2) was 1.16 fold enrichment (6-mer frequency, TF over GST control), the binding signal (ELF3) was 1.11 fold enrichment (6-mer frequency, TF over GST control) and the binding signal (CRX) was 1.33 fold enrichment (6-mer frequency, TF over GST control). For the same sequence, the binding signal (ETV1) was 1.13 fold enrichment (6-mer frequency, TF over GST control).
